Laboratory results reported in PubChem BioAssay AID540317 (National Center for Advancing Translational Sciences (NCATS), 2011).
Hit rate of the full screen: of about 390,000 compounds, about 2,200 (0.56%) were called active. Not shown: some 3% with an inconclusive outcome. The sample holds actives, similar compounds and a random draw of the others, so the mix is not that of the screen. Calls follow the shape of the dose curve; as a rule, active = well fitted inhibition curve with a large enough effect; inconclusive = small, poorly fitted or top-dose-only effect; inactive = no such curve, though single readings can be large or run the other way.

Target: Chromobox protein homolog 1 (Homo sapiens) (UniProt P83916)
Test: HTS for Inhibitors of HP1-beta Chromodomain Interactions with Methylated Histone Tails; also: nearly all actives have a fitted effect of over 70% in size
Conditions: AlphaScreen HP1-beta / biotin-H3K9me3 peptide binding; series mostly up to 114 µM
Description: As our understanding of epigenetics expands, it is becoming clear that players in this field are potential targets for drug development. This area of epigenetic therapy has established applications for the treatment of cancer and neurological diseases. We have been involved in this field for a number of years and have performed high-throughput screens to identify the first small molecule inhibitors of protein methyltransferases. These methyltransferases target multiple substrates, and thus regulate many arms of an epigenetic pathway. The methylation of different substrates often generates docking sites for effector proteins that harbor binding domains (chromo, tudor, PHD, MBT and ANK repeats). It has been proposed that the binding sites generated for different proteins by these post-translational modifcations mediate downstream effects on chromatin. Consistent with this theory, di- and tri-methylation of histone H3K9 facilitates the binding of heterochromatin protein HP1. The HP1 protein harbors a chromodomain that is responsible for the methyl-dependent interaction between HP1 and lysine 9 of histone H3. HP1 was first described in flies as a heterochromatin associated protein that can regulate gene silencing. It harbors a chromodomain that binds H3K9me3. In addition, it harbors a chromoshadow domain that interacts with a large number of proteins that are involved in heterochromatin formation and gene repression. There are three highly related HP1 isoforms. All three variants are associated with pericentric heterochromatin and it is not clear whether they have specific or redundant functions. MPP8 is also involved in the repression of gene in euchromatic regions (unpublished data) and like HP1 its chromodomain binds H3K9me3. MPP8 harbors an ankyrin repeat region that is likely involved in binding and recruiting interacting proteins with transcriptional repressive function, much like the chromoshadow domain of HP1 does. We hypothesize that by inhibiting specific protein-protein interactions we will be able to develop compounds that block a single arm of an epigenetic pathway. The specificity attained by blocking a single protein-protein interaction will be far greater than that attained by blocking the enzyme that regulates one of many interactions. Low-affinity protein-protein interactions (Kd in the single- to double-digit micromolar range) such as those discussed here have been very difficult to assay by traditional techniques such as fluorescence polarization or fluorescence resonance energy transfer. We have developed a sensitive chemiluminescence-based assay (Quinn, et al. 2009), which serves as the starting point for this project. The following is a validation assay to identify lead compounds that can block methyl-dependent protein-protein interactions (specifically HP1-beta), which can be used as probes to analyze these methyl-driven interactions and perhaps even developed into targeted epigenetic therapies. NIH Chemical Genomics Center [NCGC] NIH Molecular Libraries Probe Centers Network [MLPCN] MLPCN Grant: DA031087 Assay Submitter (PI): Mark Bedford, University of Texas, Medical Anderson Cancer Center, TX
To each well, 2 uL of HP1-beta protein (final 50 nM) and 1 uL biotinylated histone peptide trimethylated at Lys9 [b-H3(1-18)K9me3] (final 50 nM) was added in 1x PBS buffer, pH 7.4, containing 0.01% Tween-20 using a nanoliter dispenser. Formation of a protein-peptide complex proceeded at room temperature for 30 min. A Kalypsys pin-tool was employed to transfer 23 nL of library compound solution in DMSO to each well. Aurintricarboxylic acid (ATA) was used as an intraplate control with a 12-point titration in duplicate. Following a 30 min incubation of the protein-peptide complex with compounds at room temperature, a mixture of 40 ug/mL each streptavidin-coated donor and nickel chelate acceptor AlphaScreen beads (final 10 ug/mL) was added in a 1 uL dispense for a final volume of 4 uL. […]
Potency is read from the fitted curve at half-maximal effect.

Chromobox protein homolog 1 (Homo sapiens), sequence (P83916 whole entry, looked up): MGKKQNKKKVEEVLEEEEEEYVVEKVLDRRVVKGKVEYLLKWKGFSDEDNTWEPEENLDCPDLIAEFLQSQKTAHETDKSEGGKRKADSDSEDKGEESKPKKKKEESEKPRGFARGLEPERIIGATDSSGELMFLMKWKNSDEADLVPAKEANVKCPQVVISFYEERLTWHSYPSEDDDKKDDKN

Potency, active:
COc1cccc(NCCC(=O)c2cccc([N+](=O)[O-])c2)c1 79.4 µM
O=c1[nH]c2ccccc2n2c(-c3ccccc3)nnc12 5.62 µM
CC(=O)N(C1=C(Cl)C(=O)c2ccccc2C1=O)c1ccc(C(=O)O)cc1 7.94 µM
CC(=O)Oc1ccc(OC(C)=O)c2c1C1C=CC2CC1 89.1 µM
Nc1ccc2[nH]c(=S)sc2c1 28.2 µM
CCN(CC)c1cc(NC2CCCCC2)c2c3c(onc13)-c1ccccc1C2=O 7.94 µM
CC(C)(C)C1C/C(=C/c2ccco2)C(=O)/C(=C/c2ccco2)C1 (centres undefined) 39.8 µM
Clc1ccccc1CSc1nnc(-c2ccco2)c(-c2ccco2)n1 20 µM
COc1ccc(N2CCN(C(CNS(=O)(=O)c3ccc(C)cc3)c3ccccc3)CC2)cc1 (centres undefined) 31.6 µM
CCN1/C(=C/C(=S)Nc2ccccc2)Sc2ccccc21 50.1 µM
COc1cc(N2CCCC2)c(OC)cc1/C=C(/C#N)c1cccc(Br)c1 35.5 µM
O=S(=O)(Nc1ccc(O)c2ccccc12)c1ccc(OC(F)(F)F)cc1 44.7 µM
COc1ccc(Cl)cc1NC(=O)CCS(=O)(=O)c1ccc(Br)cc1 12.6 µM
COc1ccc(Cl)cc1NC(=O)CN(C)Cc1ccc(OC)c(OC)c1 39.8 µM
Cc1cc([N+](=O)[O-])c(NC2CCCCC2)c([N+](=O)[O-])c1 15.8 µM
CCc1cccc(C)c1Nc1c(-c2ccc(N(C)C)cc2)nc2ncccn12 17.8 µM
C=CS(=O)c1sc(Cl)c(N2CCOCC2)c1[N+](=O)[O-] (centres undefined) 44.7 µM
CC(=O)N1CC[n+]2c(-c3ccc([N+](=O)[O-])cc3)csc21 10 µM
C=CCN(CC=C)CCOc1ccccc1[N+](=O)[O-] 39.8 µM

Potency, inactive:
O=C1Cc2cc(S(=O)(=O)Nc3ccc(OC(F)(F)F)cc3)cc3c2N1CCC3
COc1ccc(OC)c(NC(=O)CSC2=Nc3ccccc3C3=NC(CC(=O)NCc4ccc(F)cc4)C(=O)N23)c1 (centres undefined)
Cc1ccc(Cl)cc1NC(=O)CSc1nccn1C
O=C(Nc1ccc(CSc2ccccc2)cc1)c1ccc(CN2CCOCC2)cc1
COc1ccc(-c2nc3scc(CCNS(=O)(=O)c4cc(F)ccc4OC)n3n2)cc1OC
Cc1cc(C)cc(NC(=O)Cc2csc(C)n2)c1
CCCN1CCN(CCCNC(=O)Cn2nc(CC)n3c(cc4occc43)c2=O)CC1
Cc1ccc(-c2ccc(CCC(=O)O)n2-c2ccc(C(N)=O)cc2)cc1
CCCOC(=O)c1c(NC(=O)c2cc3nc(-c4ccc(OC)cc4)cc(C(F)(F)F)n3n2)sc2c1CCCC2
COc1ccc(Cl)cc1NC(=O)c1sc2nc3c(cc2c1N)CN(C)CC3
Cc1ccc(S(=O)(=O)N2CCN(c3nc(-n4cnc5ccccc54)nc4ccccc34)CC2)cc1
Cc1ccc(OCC(=O)Nc2ccc(Cl)c(-c3nc4ccccc4[nH]3)c2)cc1C
CCCSc1ncc(Cl)c(C(=O)Nc2c(C(=O)Nc3ccccc3)oc3ccccc23)n1
Cc1ccc(NC(=O)Nc2sc3nc4n(c(=O)c3c2C)CCC(C)CC4)c(Cl)c1 (centres undefined)
COc1cccc(CNC(=O)CSc2c3c(nc4cc(Cl)ccc24)CCCC3)c1
O=C(Cn1ncn2nc(-c3cccs3)cc2c1=O)NCc1cccc(Br)c1
COc1ccc(CNC(=O)C2CCC(CNc3c(N4CCOCC4)c(=O)c3=O)CC2)cc1 (centres undefined)
O=C(O)c1ccc2c(c1)N(Cc1ccc(F)cc1)C(=O)c1ccccc1S2=O (centres undefined)
COc1ccc(-c2nn3c(-c4ccc(OC)cc4)nnc3c3ccccc23)cc1
CCn1c2c(c(=O)n3ncc(C(=O)N4CCN(c5ccccc5)CC4)c13)CN(Cc1ccc(OC)cc1)CC2
O=C(CC1C(=O)N(c2ccccc2)C(=O)N1CCc1cccs1)Nc1ccc(F)cc1 (centres undefined)
CC1CCN(C(=O)c2ccc3c(c2)NC(=O)CN3)CC1
CCOc1ccc(N(Cc2ccccc2)C(=O)c2nc(SCC)ncc2Cl)cc1
CC1CCc2noc(NC(=O)c3ccc([N+](=O)[O-])cc3)c2C1 (centres undefined)
CCc1ccc(NC(=O)CCCc2nnc3n(CCCOC)c(=O)c4sccc4n23)cc1
O=C(CCNC(=O)c1ccc([N+](=O)[O-])cc1)NC1CCCCC1
C[n+]1ccccc1C1CCCC/C1=N\Nc1ccc([N+](=O)[O-])cc1[N+](=O)[O-] (centres undefined)
COc1cccc(CNC(=O)C2CCC(CNS(=O)(=O)c3cccs3)CC2)c1 (centres undefined)
CCOC(=O)c1ccc(NC(=O)Cn2cc(S(=O)(=O)Cc3ccccc3F)c3ccccc32)cc1
O=C(NC1CC(=O)N(c2ccc(F)cc2)C1)C1CCCCC1 (centres undefined)
CCCCCCC1(C)NC(c2ccc3c(c2)OCO3)=CC(c2ccccc2O)N1 (centres undefined)
COc1ccc(CNC(=O)CCc2c(C)nn(-c3ccc(N4CCCC4)nn3)c2C)cc1
O=C(c1ccc2c(=O)n(Cc3ccco3)c(=S)[nH]c2c1)N1CCCC1
Cc1cccc(C)c1Nc1c(-c2ccccc2O)nc2ncccn12
COc1ccc(N2CCN(c3cc(C)nc4nncn34)CC2)cc1
O=C(NCc1ccc2c(c1)CCN2C(=O)c1ccccc1)Nc1cc(F)ccc1F
CC(=O)OCC(NC(=O)C(Cc1ccccc1)NC(=O)OC(C)(C)C)C1OC(n2ccc(=O)[nH]c2=O)C(OC(C)=O)C1OC(C)=O (centres undefined)
Cc1ccc(CNC(=O)CSc2c(C)cnc3c2c(=O)n(C)c(=O)n3C)cc1
Cc1ccc(C(=O)CC2(O)C(=O)N(CCc3ccccc3)c3ccc(Br)cc32)cc1 (centres undefined)
CCc1nc2nc(C)cc(Nc3ccc(F)c(Cl)c3)n2n1
COc1cccc(Nc2nc3ccccc3c3nncn23)c1
O=C(CSc1nc(-c2cccc(F)c2)[nH]c1-c1ccccc1)Nc1ccc2c(c1)OCO2
CCOc1cccc(CC(=O)N2CCc3c([nH]c4ccccc34)C2c2ccc(F)cc2)c1OCC (centres undefined)
Cc1n[nH]c(=O)n1-c1ccc(Oc2ccccc2)cc1
CC(=O)Nc1ccc(S(=O)(=O)N2CCN(c3ccccc3)CC2)cc1
O=C(Nc1cccc2cccnc12)c1cccc2c(Br)cccc12
COc1ccc(Cl)cc1NC(=O)CN(C)C(=O)CNC(=O)C12CC3CC(CC(C3)C1)C2
O=C(NC(=O)c1ccccc1N1CCCCC1)Nc1ccc(Br)cc1
OCC(CO)(CO)NCc1ccc(-c2ccccc2)cc1
CCCNc1ncnc2c1c(-c1ccccc1)cn2-c1ccc(OCC)cc1
COc1ccc(Cl)cc1S(=O)(=O)N1CCC(c2ccncc2)CC1
CCOc1ccc(NC(=S)NC(=O)/C=C/c2ccc(OC)cc2)c([N+](=O)[O-])c1
Cc1ccccc1CNC(=O)CCCn1nc(C)c2sc3ccccc3c2c1=O
Cc1ccc(Cl)cc1NC(=O)CN1CCN(S(=O)(=O)N2CCOCC2)CC1
CC1CC(C)CN(c2oc(-c3ccc(OCc4ccc(Cl)cc4)cc3)nc2C#N)C1 (centres undefined)
Cc1ccc(-c2nnc3ccc(SCC(N)=O)nn23)cc1
OCCN1CCOCCOCCN(CCO)CCN(CCO)CC1
CCN1/C(=C\c2ccc3ccccc3[n+]2CC)Sc2cc(C)ccc21
O=S(=O)(NCCS(=O)(=O)N1CCN(c2ccccc2)CC1)c1ccc(Cl)cc1
CCCCc1nn2c(=O)cc(COC(=O)c3ccccc3NC(=O)C(C)(C)C)nc2s1
O=C(CN1CCN(c2ncc(C(F)(F)F)cc2Cl)CC1)Nc1ccc2c(c1)OCO2
Cc1ccc(NC(=O)c2ccc3[nH]c(C)cc(=O)c3c2)c(C)c1
Cc1cc(C)cc(C(=O)N2CCN=C2SCc2ccc([N+](=O)[O-])cc2)c1
Cc1ccc(NC(=O)NC(C)c2c(-n3cccc3)sc(C)c2C)c(C)c1 (centres undefined)
CCOC(=O)c1c(C)n(S(=O)(=O)c2ccc(C)cc2C)c2ccc(NS(=O)(=O)c3ccc(C)cc3C)cc12
COc1ccc(C(=O)COC(=O)CCCC(=O)Nc2cc(C(F)(F)F)ccc2Cl)cc1
CC(C)C(=O)Nc1nc2c(s1)CC(C(C)(C)C)CC2 (centres undefined)
COc1cccc(NC(=O)N2CCN(C(=O)c3nsc4ccccc34)CC2)c1
CCOCCCNC(=O)c1c(NC(=O)Cc2coc3c(C)c(C)ccc23)sc2c1CCC2
CCCN1CCC(=O)N(C(CSc2ccc(C)cc2)Cc2ccccc2)CC1 (centres undefined)
Cc1ccc(C(=O)NCCSc2c(C)[nH]c3ccccc23)cc1C
COC(=O)c1ccccc1NC(=O)Cn1c(=O)n(-c2cccc(C(F)(F)F)c2)c(=O)c2c(C)c(C)sc21
Cc1ccc(Cn2cc(CCC(=O)NCc3ccc(OC(C)C)cc3)c3ccccc32)cc1
COc1cccc(CNC(=O)CCc2nc(-c3ccc(C)cc3)no2)c1
O=C(CC1SC(N2CCOCC2)=NC1=O)Nc1ccccc1F (centres undefined)
O=C(CN1CCC(NC(=O)C2CC2)CC1)Nc1ccccc1[N+](=O)[O-]
CCc1ccc(NC(=O)C(C)OC(=O)/C=C/c2cccc([N+](=O)[O-])c2)cc1 (centres undefined)
COc1ccc(C(=O)Nc2c(Cl)cc(Cl)cc2C(=O)N2CCC(C)CC2)cc1
COc1ccc(-c2nnc(SCC(=O)Nc3ccc(C(C)C)cc3)nc2-c2ccc(OC)c(OC)c2)cc1OC
Cc1ccccc1CNC(=O)c1cccc(NC(=O)c2nsc3ccccc23)c1
